This passage reports Potency and largest response in the series, negative = inhibition results from PubChem BioAssay AID1490 (National Center for Advancing Translational Sciences (NCATS), 2009).

Values joined by “and” are separate entries in the source; they are usually repeats but may differ in a detail not shown here. Equal values may be shown once. The campaign covered roughly 310,000 compounds. About 11,000 (3.5%) were called active. About 4% were inconclusive and are not listed. The entries come from a sample that favours actives as a whole. Values without a mark were called inactive. Calls come from the whole dose curve; as a rule, active = well fitted inhibition curve with a large enough effect; inconclusive = small, poorly fitted or top-dose-only effect, or another doubt; inactive = no such curve, though single readings can be large or run the other way.
Potency is the fitted concentration of half-maximal effect.

This test has as its target 4'-phosphopantetheinyl transferase ffp (Bacillus subtilis) (UniProt Q9F4F7). The test is described as follows: qHTS Assay for Inhibitors of Bacillus subtilis Sfp phosphopantetheinyl transferase (PPTase).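 For largest response in the series, negative = inhibition: 0% = enzyme reaction without inhibitor and -100% = no enzyme wells.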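 Note: the enzyme is Sfp with the accession as filed and its product quenches rhodamine fluorescence.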 The settings on record: Biochemical Sfp PPTase activity. The method in brief:
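Buffer: 50 mM Hepes-Na pH 7.6, 10 mM MgCl2, 0.01% Nonidet P-40, 0.01% BSA. Enzyme 15 nM, pre-exposed to compound 15 min; substrates then added and fluorescence change tracked over 30 min.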
For orientation: Quantitative high-throughput screening tests each substance at several concentrations.
Take `C[C@@H](NC(=O)OC(C)(C)C)c1nnc(S(=O)(=O)Cc2ccccc2)o1`: the Potency was 22.4 µM (active).

Turning to `COc1ccc2c(c1)O[C@@H](c1ccc3c(c1)OCO3)[C@H](OC(=O)NCc1ccco1)C2=O`, the largest response in the series, negative = inhibition is 1.2%.

In the case of `COc1ccc(N2C(=O)C3CCCN3C2c2cccs2)cc1` (stereo not drawn), the largest response in the series, negative = inhibition was -3.66%.

Regarding `CCC(C(=O)OC)n1cnc2scc(-c3ccc(C)cc3)c2c1=O` (stereo not drawn), the largest response in the series, negative = inhibition is 6.01%.

On to `COC(=O)c1cc(NC(=O)c2cccnc2)ccc1N1CCOCC1`, for which the largest response in the series, negative = inhibition is 9.31%.

Regarding `COc1cccc(C(=O)NNS(=O)(=O)c2ccc(F)cc2)c1`, the largest response in the series, negative = inhibition was -4.08%.

With `COc1ccc(C2(C#N)CCC(C(=O)O)CC2)cc1OC1CCCC1` (stereo not drawn), the largest response in the series, negative = inhibition was 3.3%.

Take `C=C1C(=CC=C2CCC[C@@]3(C)[C@@H]2CC[C@H]3[C@H](C)CCCC(C)C)C[C@@H](O)C[C@@H]1O`: the largest response in the series, negative = inhibition was 3.54%.

As for `CS(=O)(=O)c1ccc(Cl)c(NC(=O)Nc2ccccc2)c1`, the largest response in the series, negative = inhibition is 7.87%.

Take `NS(=O)(=O)c1ccc(CCNC(=O)CNC(=O)Cc2ccccc2)cc1`: the largest response in the series, negative = inhibition is -3.07%.

With `NC(=O)C[C@@H]1NC(=O)CNC(=O)c2cc([N+](=O)[O-])cc(I)c2NCCC(C(N)=O)NC1=O` (stereo partly drawn), the largest response in the series, negative = inhibition is -12.4%.

In the case of `COC(=O)C1(C)C=CC2(CCCCC2)N1C(C)=O` (stereo not drawn), the largest response in the series, negative = inhibition is -0.895%.

Turning to `Cc1cc(C)c2c(=O)[nH]c(SCC(=O)Nc3ccc(Br)cc3)nc2n1`, the largest response in the series, negative = inhibition was 1.73%.

In the case of `Cc1csc(NC(=O)Nc2ccccc2[N+](=O)[O-])n1`, the largest response in the series, negative = inhibition is -6.55%.

Consider `Cc1ccc(C(=O)NNC(=O)c2cc3cc4ccccc4nc3s2)cc1`, for which the largest response in the series, negative = inhibition is -2.23%.

Take `O=C(c1ccccc1F)N(Cc1ccccc1)Cc1ccccc1`: the largest response in the series, negative = inhibition was 9.85%.

Turning to `CN(C)CCCN(C(=O)c1ccc(S(=O)(=O)N2CCCc3ccccc32)cc1)c1nc2ccc(F)cc2s1`, the Potency was 56.2 µM (active).

In the case of `OCCC(O)CO` (stereo not drawn), the largest response in the series, negative = inhibition was -2.96% and -0.468% and 9.51%.

With `Cc1ccc(SC(CC(=O)c2ccc(C(C)(C)C)cc2)C(=O)O)cc1` (stereo not drawn), the Potency was 28.2 µM (active).

Regarding `Cc1noc(C)c1CCC(=O)N1CCCC(CO)(Cc2ccccc2)C1` (stereo not drawn), the largest response in the series, negative = inhibition was -6.98%.

On to `C=CCn1c(CCNC(=O)c2cccs2)n[nH]c1=S`, for which the Potency is 7.94 µM (active).

`Cn1c(SCC(=O)N2CCCCC2)nc2c(c1=O)SCC2`: the largest response in the series, negative = inhibition is 15.7%.

Take `CCN(CC)CCCNC(=O)COc1ccc2oc3c(c2c1)CCCC3`: the largest response in the series, negative = inhibition is 3.63%.

As for `O=C(NC1Cc2ccccc2C1)c1cc(COc2cccc(C(F)(F)F)c2)on1`, the largest response in the series, negative = inhibition is 24%.

Take `Cc1ccc(Cc2nc(-c3cccc(C)c3)no2)cc1`: the largest response in the series, negative = inhibition was 12.9%.

For the compound `CSc1ccccc1NC(=O)c1cc(Cl)sc1Cl`, the largest response in the series, negative = inhibition was 9.55%.

Consider `Oc1c(C=Nc2cccc3nsnc23)ccc2ccccc12`, for which the Potency is 44.7 µM (active).

Consider `O=c1oc2ccccc2c(CNc2ccccc2)c1[N+](=O)[O-]`, for which the largest response in the series, negative = inhibition is 5.08%.

As for `Cc1ccc(CSCCNC(=O)CN(c2ccc(F)cc2)S(C)(=O)=O)cc1`, the largest response in the series, negative = inhibition was 7.19%.

With `O=S(=O)(Nc1ccc2nc(-c3ccco3)[nH]c2c1)c1ccccc1`, the Potency is 28.2 µM (active).

For `N#CC1(NC(=O)COC(=O)CCN=C2NS(=O)(=O)c3ccccc32)CCCCC1`, the largest response in the series, negative = inhibition was 8.87%.

In the case of `O=C(Cn1nc([N+](=O)[O-])nc1Br)NC1CCCCC1`, the largest response in the series, negative = inhibition was 16.4%.

Consider `NS(=O)(=O)c1ccccc1NC(=O)c1c(O)c2ccccc2[nH]c1=O`, for which the largest response in the series, negative = inhibition is -6.41%.

For the compound `O=C(c1cc(COc2ccc(F)cc2F)on1)N1CCOCC1`, the largest response in the series, negative = inhibition is 2.39%.

Take `O=[N+]([O-])c1cc([N+](=O)[O-])c2cccnc2c1O`: the Potency is 39.8 µM (active).

Consider `CC(=O)Nc1ccc(N2CCOCC2)c(C(=O)Nc2cccc(C)c2)c1`, for which the largest response in the series, negative = inhibition is 6.24%.

Take `Oc1c(C(c2cccs2)N2CCN(c3ccc(F)cc3)CC2)sc2ncnn12` (stereo not drawn): the largest response in the series, negative = inhibition is 13.9%.

As for `CC1CC(C)CN(C(=O)C2CC(=O)N(c3ccc(F)cc3)C2)C1` (stereo not drawn), the largest response in the series, negative = inhibition was 0.935%.

As to `O=C(c1cc(C(=O)N2CCN(c3ccc(F)cc3)CC2)cc([N+](=O)[O-])c1)N1CCN(c2ccc(F)cc2)CC1`, the largest response in the series, negative = inhibition was 21.7%.

Take `COc1cccc(CC(=O)N2CCc3nc(COc4ccccc4)c4c(c3C2)CO[C@@H](C)C4)c1`: the largest response in the series, negative = inhibition is -1.37%.

`CCn1c(SCC(=O)c2ccc(Cl)s2)nnc1-c1cccs1`: the largest response in the series, negative = inhibition is -7.42%.

As to `Cc1cccc(C)c1NC(=O)CSc1nc2c([nH]1)c(=O)n(C)c(=O)n2C`, the largest response in the series, negative = inhibition was -3.14%.

For `CCOc1ccc(N(CC(=O)Nc2cccc(OC)c2)S(C)(=O)=O)cc1`, the largest response in the series, negative = inhibition was 21.6%.

In the case of `COc1cc(C(=O)NC(=S)NCc2ccco2)cc(OC)c1OC`, the Potency was 44.7 µM (active).

For the compound `Cn1c(=O)c([N+](=O)[O-])c(Oc2ccccc2)c2ccccc21`, the Potency is 20 µM (active).

In the case of `CCCC[C@H]1COCCS(=O)(=O)N1Cc1cccc(Cl)c1`, the largest response in the series, negative = inhibition is -5.24%.

For `COc1ccccc1NC(=O)CCN1CCN(c2ccc(Cl)cc2)CC1`, the largest response in the series, negative = inhibition is 3.28%.

For the compound `CC1=C(C(=O)Nc2ccccc2)C(c2ccco2)C(C#N)=C(SCC(N)=O)N1` (stereo not drawn), the largest response in the series, negative = inhibition is -0.0015%.
